About 79,000 compounds went through this panel and 15% of them were active in at least one assay; those are over-represented in the sample as a whole. No stated cut-off is given here; in the data, active means growth inhibition above about 70%; inactive means the rest. Where a SMILES comes first, the peptide text is derived from it. [ ]: non-standard residue; d: D form. The star is where a group is joined. ξ: configuration not given here. ξV = CC(C)C(N)C(=O)O; ClAc = O=C(CCl)*
Legend:
[1] = NCI Yeast Anticancer Drug Screen. Data for the rad50 strain (AID 155);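 further: 0% = growth of vehicle-only cultures of the same strain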; details: S. cerevisiae rad50 strain growth inhibition; at 50.0 µM; stronger effect = higher value
Outline: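 Inhibition values express reduced yeast growth in compound-treated cultures relative to vehicle-treated controls.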

[2] = NCI Yeast Anticancer Drug Screen. Data for the mec2-1 strain (AID 157); details: S. cerevisiae mec2-1 strain, at 50.0 µM, stronger effect = higher value
Outline: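 Each compound was tested on mec2-1 yeast, a strain altered in DNA damage repair or cell cycle control. Growth inhibition is reported relative to vehicle.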

[3] = NCI Yeast Anticancer Drug Screen. Data for the mlh1 rad18 strain (AID 175); details: S. cerevisiae mlh1 rad18 strain growth inhibition; at 50.0 µM; stronger effect = higher value
Outline: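 Inhibition values reflect reduced growth of mutant yeast versus vehicle-treated controls following compound exposure; the mutations affect DNA damage repair.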

Measured: growth inhibition

C[N+]12CCC34c5ccccc5NC3C3C(CC(=O)[O-])OCC=C(C1)C3CC42 (stereo not drawn)
inactive: [1] -7.55% | [2] -45% | [3] -31%

CCCCCCCCCOCC(O)COc1ccccc1[N+](=O)[O-] (stereo not drawn)
inactive: [1] -9.2% | [2] -15.9% | [3] -5.5%

C=CCOc1cccc(OCC=C)c1C
inactive: [1] -14.9% | [2] -20% | [3] -3.9%

OCC1OC(Nc2ccccc2O)C(O)C(O)C1O (stereo not drawn)
inactive: [1] 41.5% | [2] 15.6% | [3] 25.7%

CCCCCCCCCCCCOc1ccccc1
inactive: [1] 6.15% | [2] -14.3% | [3] 7.6%

CCn1c(C)nc2cc(S(=O)(=O)CS(C)(=O)=O)ccc21
inactive: [1] 17% | [2] -12.8% | [3] 19.8%

O=C(NNCN1C(=O)c2ccccc2C1=O)c1ccccc1
inactive: [1] -13.8% | [2] -15.7% | [3] -4.7%

CC(=O)CCN(Cc1ccccc1)Cc1ccccc1
inactive: [1] 1.7% | [2] -1.95% | [3] 22.4%

COc1cc(/C=C(/C#N)C(N)=O)ccc1O
inactive: [1] -1.7% | [2] -35% | [3] -54.9%

COc1cccc(CNc2ccc(SC)cc2)c1OC
inactive: [1] 10.2% | [2] 12.9% | [3] 18.9%

CC(C)C(NC(=O)CNC(=O)CCl)C(=O)O (stereo not drawn) (ClAc-Gly-[ξV]-OH)
inactive: [1] 7.6% | [2] -16.5% | [3] 4.1%

O=C1c2ccccc2C(=O)N1/N=C/c1cc(Cl)cc(Cl)c1O
inactive: [1] 0.95% | [2] -17.4% | [3] -4.95%

c1ccc(-c2nc3ccc4ccccc4c3nc2-c2ccccc2)cc1
inactive: [1] -8.85% | [2] -35.2% | [3] 1.85%

CCOC(=O)NC(C)(C)CN(C(=O)OCC)c1ccccc1
inactive: [1] -31.4% | [2] -39.6% | [3] -10.7%

CCOc1ccc(Br)cc1C=O
inactive: [1] 54.2% | [2] 17.4% | [3] 45.1%

O=C1c2ccccc2C(=O)N1/N=C/c1cc(Br)ccc1O
inactive: [1] 22.2% | [2] -4.35% | [3] 10.4%

CC1=NN(c2ccccc2)C(=O)/C1=C\c1ccc(N(CCC#N)CCC#N)cc1
inactive: [1] 6.85% | [2] -4.95% | [3] 21.9%

NC(=S)N/N=C/c1cc([N+](=O)[O-])ccc1Cl
inactive: [1] 10.8% | [2] -9.75% | [3] 10.2%

CCCCCCC(C/C=C\CCCCCCCC(=O)OC)OC(C)=O (stereo not drawn)
inactive: [1] -10.2% | [2] -16.7% | [3] -4.5%

C[n+]1ccc(/C=C\c2ccc3c(c2)OCO3)cc1
inactive: [1] -1.4% | [2] -26.9% | [3] 2.6%

CC(C)C(C(=O)c1ccccc1)c1ccccc1 (stereo not drawn)
inactive: [1] -0.3% | [2] -10.1% | [3] -3.55%

c1ccc2c(c1)OCCOCCOc1ccccc1OCCOCCO2
inactive: [1] 3.15% | [2] 10.8% | [3] 15.1%

O=C1Nc2ccccc2/C1=N/N=C/c1cc(Cl)cc(Cl)c1O
inactive: [1] 32.7% | [2] 9.4% | [3] 20.1%

CC1(c2ccc3ccccc3c2)CCC(=O)O1 (stereo not drawn)
inactive: [1] -2.75% | [2] -30% | [3] -4.8%

C(=C/c1ccc(/C=C/c2ccccc2)cc1)/c1ccccc1
inactive: [1] -22.1% | [2] -13.9% | [3] -26.8%

Cc1cc(CSC(=N)N)c(C)cc1CSC(=N)N
inactive: [1] -12.1% | [2] -39.6% | [3] -7.5%

O=c1oc(/C=C/c2ccccc2)nc2cc(Cl)ccc12
inactive: [1] 19.6% | [2] 10.1% | [3] 10.4%

CC(/C=N/N1C(=O)c2ccccc2C1=O)c1ccccc1 (stereo not drawn)
inactive: [1] 12.8% | [2] -11.6% | [3] -10.8%

Cc1cc(C)cc(NC(=O)c2ccccc2N)c1
inactive: [1] -5.15% | [2] -27.9% | [3] -4.6%

OCNC(=S)c1c(Cl)cccc1Cl
inactive: [1] -4.25% | [2] -18.1% | [3] -6.6%

O=C(CN1CCOCC1)Nc1cccc(C(F)(F)F)c1
inactive: [1] -33.7% | [2] -31.4% | [3] -35.4%

— PubChem BioAssay (NCI)
